Results from PubChem BioAssay (NCATS).
Results filed as inconclusive are left out. Where a call stands in place of a potency, no number is given. Activity calls are given as the source filed them. The call rests on the fitted dose curve; in most records, active means well fitted inhibition curve with a large enough effect; inconclusive means small, poorly fitted or top-dose-only effect; inactive means no such curve, though single readings can be large or run the other way.

molecular target: Cytochrome P450 3A4 (Homo sapiens) (UniProt P08684); test: qHTS Assay for Inhibitors and Substrates of Cytochrome P450 3A4 (AID 884); conditions: recombinant CYP3A4, Luciferin-PPXE luminescence; series mostly up to 57.1 µM; further: nearly all actives have a fitted effect of over 50% in size
Sequence (P08684 whole entry, looked up): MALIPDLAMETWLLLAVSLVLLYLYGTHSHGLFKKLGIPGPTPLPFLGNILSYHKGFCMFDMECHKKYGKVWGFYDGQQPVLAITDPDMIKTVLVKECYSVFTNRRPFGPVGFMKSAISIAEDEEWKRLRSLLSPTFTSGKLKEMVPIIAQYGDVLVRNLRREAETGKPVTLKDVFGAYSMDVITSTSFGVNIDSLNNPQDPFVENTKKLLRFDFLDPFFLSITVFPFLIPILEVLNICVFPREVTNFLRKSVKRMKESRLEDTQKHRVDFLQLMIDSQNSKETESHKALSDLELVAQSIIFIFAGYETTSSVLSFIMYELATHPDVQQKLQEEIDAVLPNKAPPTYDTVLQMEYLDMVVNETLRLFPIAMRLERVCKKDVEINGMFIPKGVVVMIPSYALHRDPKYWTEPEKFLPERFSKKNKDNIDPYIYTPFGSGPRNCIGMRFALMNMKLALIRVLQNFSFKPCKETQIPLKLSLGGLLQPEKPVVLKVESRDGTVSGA
Method in brief: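 Luminescent readout of luciferin produced by CYP3A4 (20 nM) dealkylation of Luciferin-PPXE, 25 uM (its KM). NADPH-driven reaction ran 60 min at RT after 10 min compound preincubation; data scaled to 57 uM ketoconazole as 100% inhibition.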
Potency means the concentration at half of the fitted maximal effect.

Row | Structure (SMILES) | Potency
1 | CN(C)c1nc(N)c(C(=O)Nc2cccnc2)nc1Cl | inactive
2 | COC(=O)CC1Oc2cc3oc4c(c3cc2O1)C(=O)CC(C)(C)C4 (stereo not given) | inactive
3 | OB(O)c1ccc(Cl)s1 | inactive
4 | CCC1=C2CC[C@H]3C(=O)N(c4ccccc4)C(=O)[C@H]3[C@H]2[C@@]2(C)C(=NCC3CC3)OC(=O)N2C1=O | 10 µM (active)
5 | NC(=O)NCC1CC1 | inactive
6 | CCC1=C(OC(=O)N(CC)CC)N2C(=O)OC(=NCCc3c[nH]c4ccccc34)[C@]2(Cc2ccccc2)[C@H]2C1=CC[C@H]1C(=O)N(C)C(=O)[C@H]12 | 1.26 µM (active)
7 | CC(C)Cn1c(N)c(C(=O)COC(=O)c2cc(-c3ccccc3)nc3ccccc23)c(=O)n(C)c1=O | inactive
8 | CNC(=O)[C@@]1(Cc2ccccc2)C=C[C@@H](C)N1C(C)=O | inactive
9 | CN(C)/C=N/c1cc(=O)n(C)c(=O)n1Cc1ccccc1 | inactive
10 | c1ccc(-c2ccc(CN3C[C@@H]4C(c5ccccc5)C5(c6ccccc6)CC4(C5)[C@H]3c3ccccc3)cc2)cc1 (stereo not given in full) | inactive
11 | FC(F)(F)c1ccc(C2[C@H]3CN(CC4CCCCC4)[C@H](c4ccccc4)C34CC2(c2cccnc2)C4)cc1 (stereo not given in full) | 15.8 µM (active)
12 | O=C(N[C@@H](Cc1ccccc1)C(=O)O)c1ccccc1 | inactive
13 | NC(N)=NCCC[C@H](NC(=O)CC1(CC(=O)N2CCN(C3c4ccccc4NC(=O)c4ccccc43)CC2)CCCC1)C(=O)NCCn1c(=O)n(-c2ccccc2)n(-c2ccccc2)c1=O (stereo not given in full) | 12.6 µM (active)
14 | COC(=O)[C@@H]1C[C@@]2(O)[C@H](O)[C@H](O)[C@H](O)C[C@H]2N1Cc1ccc(N2CCOCC2)cc1 | inactive
15 | Nc1cccc(B(O)O)c1 | inactive
16 | C#CC(C)OC(=O)C(C)NC(=O)c1ccccc1 (stereo not given) | inactive
17 | N#Cc1ccc(C23CC4(C2)[C@H](CN(Cc2ccc(-c5ccccc5)cc2)[C@@H]4c2ccccc2)C3c2ccc(C(F)(F)F)cc2)cc1 (stereo not given in full) | inactive
18 | COC(=O)[C@@H]1C[C@@]2(O)[C@H](O)[C@H](O)[C@H](O)C[C@H]2N1CC1CC1 | inactive
19 | COC(=O)[C@@H]1C[C@@]2(O)[C@@H](O)[C@@H](O)[C@@H](O)C[C@H]2N1C/C=C/c1ccccc1 | inactive
20 | CCC1=C(OC(=O)N(CC)CC)N2C(=O)OC(=NCc3ccccc3)[C@]2(C)[C@H]2C1=CC[C@H]1C(=O)N(c3ccccc3)C(=O)[C@H]12 | 2.51 µM (active)

Row | Structure (SMILES) | Potency
21 | COC(=O)[C@@H]1C[C@@]2(O)[C@H](O)[C@H](O)[C@H](O)C[C@H]2N1Cc1cc(F)ccc1F | inactive
22 | OB(O)c1csc2ccccc12 | inactive
23 | O=Cc1ccsc1B(O)O | inactive
24 | COC(=O)c1ccc(C23CC4(C2)[C@H](CN(Cc2ccc(-c5ccccc5)cc2)[C@@H]4c2ccccc2)C3c2ccc(C(F)(F)F)cc2)cc1 (stereo not given in full) | inactive
25 | Cc1csc(B(O)O)c1 | inactive
26 | CO[C@H]1COC(=O)[C@H](C)NC(=O)C/C=C\[C@@H](C)[C@@H](NS(=O)(=O)c2ccc(C)cc2)COC(=O)[C@H](OCc2ccccc2)/C=C\[C@@H]1C | 3.16 µM (active)
27 | O=C(N/N=C1/C[C@@H](O)[C@@H](O)[C@@H]2[C@@H]3C(=O)N(Cc4ccc5c(c4)OCO5)C(=O)[C@H]3CC[C@H]12)OCc1ccccc1 | 3.98 µM (active)
28 | COC(=O)[C@@H]1C[C@@]2(O)[C@@H](O)[C@@H](O)[C@@H](O)C[C@H]2N1Cc1ccc(-c2ccccc2)cc1 | inactive
29 | CC1(C(=O)NCc2cc(F)cc(C(F)(F)F)c2)C=CC2(CCCCC2)N1C(=O)c1ccccc1 (stereo not given) | 6.31 µM (active)
30 | CCC1=C(OC(=O)N(CC)CC)N2C(=O)OC(=NCCc3c[nH]c4ccccc34)[C@]2(C)[C@H]2C1=CC[C@H]1C(=O)N(C)C(=O)[C@H]12 | 1.26 µM (active)
31 | FC(F)(F)c1ccc(C2[C@H]3CN(CC4CCCCC4)[C@H](c4ccccc4)C34CC2(c2ccccc2)C4)cc1 (stereo not given in full) | inactive
32 | O=C(O)/C=C/c1cccc(B(O)O)c1 | inactive
33 | COc1cc(/C=C/C(=O)N2CCCCC2=O)cc(OC)c1OC | inactive
34 | CNC(=O)[C@@H](Cc1ccccc1)N(C)C(=O)[C@@H](Cc1ccc2ccccc2c1)N(C)C(=O)/C=C/CC(C)(C)N | 7.94 µM (active)
35 | COC(=O)[C@@H]1C[C@@]2(O)[C@@H](O)[C@@H](O)[C@@H](O)C[C@H]2N1Cc1ccc(C(F)(F)F)cc1 | inactive
36 | Cn1c(=O)c(C(=O)COC(=O)c2cc(C(F)(F)F)nc3c(C(F)(F)F)cccc23)c(N)n(Cc2ccccc2)c1=O | inactive
37 | CCC1=C2CC[C@H]3C(=O)NC(=O)[C@H]3[C@H]2[C@@]2(C)C(=NCC(=O)OC)OC(=O)N2C1=O | inactive
38 | CC(Cc1ccccc1)C(=O)N[C@@H](CO)Cc1ccccc1 (stereo not given in full) | 15.8 µM (active)
39 | CCCCCCCCCCCCCCCCCC(=O)NCCc1ccc(O)c(O)c1 | inactive
40 | COC(=O)c1ccc(C23CC4(C2)[C@H](CN(Cc2ccc(-c5ccccc5)cc2)[C@@H]4c2ccccc2)C3c2ccc(Cl)nc2)cc1 (stereo not given in full) | inactive
